Among the test systems are DU-145 prostate; K-562 leukemia; MALME-3M melanoma; MDA-MB-231 breast; RXF 393 renal; SF-268 CNS; SF-295 CNS; SF-539 CNS; UACC-257 melanoma; M14 melanoma; HCT-15 colon; HT29 colon; SNB-75 CNS; SNB-19 CNS; U251 CNS; PC-3 prostate; SK-MEL-5 melanoma; UACC-62 melanoma; LOX IMVI melanoma; SK-MEL-28 melanoma.
What all share (test): NCI-60 one-dose screen, 48 h (100 = growth as untreated, 0 = no growth, -100 = all killed)
What all share (conditions): 10 µM unless noted

The source of these data is PubChem BioAssay (NCI).

About 83,000 compounds went through this panel and 20% of them were active in at least one assay; those are over-represented in the sample as a whole.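 How to read the values: 0–100, growth inhibition (40 = 60% inhibited); 0, no net growth; -100 to 0, cell death (-40 = 40% of starting cells died; -100 = all dead).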 Unmarked numbers belong to inactive results. Active and inactive are the calls of the source. Rule for the calls: active = growth percent below 10; inactive = the rest.

Regarding `O=c1oc2ccccc2cc1C1=NN=C(SCc2ccccc2)SC1`, the growth in the assay on DU-145 prostate was 100%; with K-562 leukemia, 91.4%; in the assay with MALME-3M melanoma, 99.3%; in the assay on MDA-MB-231 breast, 101%; in the assay on RXF 393 renal, 109%; with SF-268 CNS, 97.1%. For the same compound, the growth in the assay with SF-295 CNS was 98.9%; with SF-539 CNS, 96.5%; with UACC-257 melanoma it was 110%; with M14 melanoma, 95.7%; in the assay on HCT-15 colon, 101%; with HT29 colon, 105%. Besides, the growth in the assay on SNB-75 CNS was 85.7%; in the assay on SNB-19 CNS, 103%; in the assay on U251 CNS it was 92.2%; in the assay with PC-3 prostate it was 94%; in the assay on SK-MEL-5 melanoma, 100%; in the assay with UACC-62 melanoma, 101%. Besides, the results for the growth with LOX IMVI melanoma and with SK-MEL-28 melanoma were 99.7% and 109%, respectively.

`O=C(Cc1ccccc1)Nc1nc(O)c(/C=C2\C(=O)C=Cc3ccccc32)s1`: the growth is 104% in the assay with DU-145 prostate; 100% in the assay with K-562 leukemia; 106% in the assay with MALME-3M melanoma; 98.1% in the assay on MDA-MB-231 breast; 111% with RXF 393 renal; 99.2% with SF-268 CNS. Further, the growth was 103% in the assay with SF-295 CNS; 102% in the assay with SF-539 CNS; 106% with UACC-257 melanoma; 89.7% with M14 melanoma; 100% in the assay with HCT-15 colon; 111% in the assay on HT29 colon. Moreover, the growth was 95.5% in the assay with SNB-75 CNS; 92.3% with SNB-19 CNS; 101% with U251 CNS; 92.4% with PC-3 prostate; 103% in the assay on SK-MEL-5 melanoma; 94.6% in the assay on UACC-62 melanoma. In addition, the growth is 97.6% with LOX IMVI melanoma and 114% in the assay with SK-MEL-28 melanoma.

Take `O=[N+]([O-])c1ccc(S(=O)(=O)N2CCN(C3=NS(=O)(=O)c4ccccc4N3c3ccccc3)CC2)cc1`: the growth in the assay on DU-145 prostate is 117%; with K-562 leukemia, 84.9%; in the assay on MALME-3M melanoma, 106%; with MDA-MB-231 breast it was 99.2%; with RXF 393 renal, 91.7%; in the assay with SF-268 CNS, 101%. Further, the growth was 91.2% with SF-295 CNS; 103% in the assay on SF-539 CNS; 101% with UACC-257 melanoma; 113% in the assay on M14 melanoma; 109% in the assay on HCT-15 colon; 110% in the assay with HT29 colon. For the same compound, the growth in the assay with SNB-75 CNS was 90.2%; in the assay with SNB-19 CNS, 101%; in the assay with U251 CNS, 101%; in the assay on PC-3 prostate, 87.4%; in the assay on SK-MEL-5 melanoma, 90.7%; in the assay on UACC-62 melanoma, 98.2%. Besides, the growth in the assay on LOX IMVI melanoma was 97.2%; with SK-MEL-28 melanoma, 135%.

Take `O=C1CC(N2C(=O)/C(=C/C(Cl)=C\c3ccc([N+](=O)[O-])cc3)SC2=S)C(=O)N1c1ccc(Cl)cc1` (stereo not given): the growth with DU-145 prostate was 22.4%; in the assay on K-562 leukemia, 6.26% (active); in the assay with MALME-3M melanoma, 22.9%; in the assay with MDA-MB-231 breast it was -3.07% (active); in the assay on RXF 393 renal, -64.1% (active); in the assay with SF-268 CNS it was 21.8%. Moreover, the growth in the assay with SF-295 CNS is 40.7%; with SF-539 CNS, 15.9%; in the assay on UACC-257 melanoma, 57.8%; in the assay with M14 melanoma it was 23.9%; in the assay with HCT-15 colon, -8.75% (active); in the assay on HT29 colon it was 4.25% (active). The growth in the assay on SNB-75 CNS was 17.2%; with SNB-19 CNS, 17.4%; in the assay with U251 CNS, 1.45% (active); with PC-3 prostate, -5.48% (active); with SK-MEL-5 melanoma, 59.9%; in the assay with UACC-62 melanoma it was 16.4%. Further, the growth in the assay on LOX IMVI melanoma was -71.7% (active); with SK-MEL-28 melanoma, 18.2%.

Regarding `O=C(Nc1ncc(Cc2ccc(Cl)c(C(F)(F)F)c2)s1)c1ccc2nnsc2c1`, the growth with DU-145 prostate was 53.7%; in the assay on K-562 leukemia, 24.7%; with MALME-3M melanoma, 48.7%; with MDA-MB-231 breast it was 67.4%; in the assay with RXF 393 renal, 75.6%; with SF-268 CNS it was 50.7%. For the same compound, the growth in the assay with SF-295 CNS is 20%; in the assay with SF-539 CNS it was 5.13% (active); in the assay on UACC-257 melanoma, 64.9%; in the assay with M14 melanoma it was 32.2%; with HCT-15 colon it was 40.4%; with HT29 colon, 57.7%. Moreover, the growth was 90.8% with SNB-75 CNS; 46.2% with SNB-19 CNS; 42.7% with U251 CNS; 38.3% in the assay on PC-3 prostate; 38.3% in the assay on SK-MEL-5 melanoma; 6.95% (active) with UACC-62 melanoma. The growth is 29.3% with LOX IMVI melanoma and 54.7% in the assay on SK-MEL-28 melanoma.

`CCn1c(SCC(=O)c2ccc(Br)cc2)nnc1-c1ccncc1`: the growth in the assay on DU-145 prostate was 103%; in the assay with K-562 leukemia it was 91.5%; in the assay with MALME-3M melanoma, 105%; in the assay with MDA-MB-231 breast, 106%; in the assay on RXF 393 renal, 113%; in the assay on SF-268 CNS, 96.5%. Moreover, the growth in the assay with SF-295 CNS is 101%; in the assay on SF-539 CNS, 99.3%; in the assay on UACC-257 melanoma it was 107%; in the assay on M14 melanoma, 108%; in the assay on HCT-15 colon it was 106%; with HT29 colon, 107%. Besides, the growth was 81.7% in the assay on SNB-75 CNS; 99.2% in the assay with SNB-19 CNS; 99.6% in the assay on U251 CNS; 102% in the assay with PC-3 prostate; 98.9% with SK-MEL-5 melanoma; 96.8% in the assay with UACC-62 melanoma. In addition, the growth in the assay with LOX IMVI melanoma is 101%; in the assay on SK-MEL-28 melanoma it was 109%.

`O=C1/C(=C/c2cccs2)SC(=S)N1CCCN1CCOCC1`: the growth with DU-145 prostate is 92%; in the assay with K-562 leukemia, 85.4%; with MALME-3M melanoma, 84.3%; in the assay on MDA-MB-231 breast it was 82.7%; in the assay on RXF 393 renal, 99.6%; in the assay with SF-268 CNS, 102%. The growth in the assay with SF-295 CNS was 102%; with SF-539 CNS it was 92.7%; with UACC-257 melanoma, 93.9%; in the assay on M14 melanoma it was 93.4%; with HCT-15 colon it was 83.6%; in the assay with HT29 colon, 103%. Also, the growth with SNB-75 CNS is 99%; in the assay with SNB-19 CNS, 92.5%; in the assay with U251 CNS, 94.8%; with PC-3 prostate, 75.5%; in the assay on SK-MEL-5 melanoma it was 95.3%; in the assay with UACC-62 melanoma, 79.1%. The growth is 89.1% with LOX IMVI melanoma and 95.8% in the assay with SK-MEL-28 melanoma.
